Source: PubChem
Gal4-VP16 FLuc = Gal4-VP16 reporter inhibition counter-screen. Drosophila S2 Gal4-VP16 UAS-luciferase, luminescence, 20 h. Potency, µM (doses to about 53.6 µM), for inactives: at the top dose activity, negative = inhibition, most hits filed as inhibitors. actives 3.5% (n = 310,000);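 further: Gal4-VP16 expression switched on by copper sulfate through the metallothionein promoter; nearly all actives have a fitted effect of over 50% in size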
TDP1 inh = blocks human tyrosyl-DNA phosphodiesterase 1; actives 0.28% (n = 350,000); Potency, µM (top dose mostly 130 µM), for inactives: at the top dose activity change, negative = inhibition, usual class: inhibitors; recombinant TDP1, AlphaScreen DNA substrate cleavage; AID 485290; further: nearly all actives have a fitted effect of over 40% in size
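Recombinant human Tdp1 (E. coli-expressed, 1 nM final) preincubated with compounds 15 min at room temperature, then 5'-biotin/3'-phosphotyrosine-FITC DNA substrate (15 nM final) added for 5 min. AlphaScreen beads (10 ug/ml final) added 10 min; cleavage lowers signal.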
TDP1 cell noCPT = qHTS for Inhibitors of human tyrosyl-DNA phosphodiesterase 1 (TDP1): qHTS in cells in absence of CPT; DT40 Tdp1-/- hTDP1 cells, no CPT, ATP luminescence, 48 h; Potency, µM (top dose mostly 46.2 µM), inactives show at the top dose activity change, negative = growth inhibition, usual class: inhibitors; actives 15% (n = 420,000); AID 686978, 2013; further: nearly all actives have a fitted effect of over 55% in size
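Growth of hTDP1-complemented DT40 Tdp1-knockout cells is measured by ATP luminescence after at least 48 hr compound exposure at 37 °C, with DMSO substituting for the 20 nM CPT used in the parallel screen.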
RORg inh = inhibitors of mouse ROR gamma transcriptional activity | P51450 | AID 2551 | Potency, µM (doses to about 53.6 µM), inactives show at the top dose activity change, negative = inhibition, usual class: inhibitors | actives 5.4% (n = 310,000) | Drosophila S2 Gal4-RORgamma UAS-luciferase reporter, 20 h; further: nearly all actives have a fitted effect of over 60% in size
Target sequence (P51450 whole entry, looked up, the tested form may be a part): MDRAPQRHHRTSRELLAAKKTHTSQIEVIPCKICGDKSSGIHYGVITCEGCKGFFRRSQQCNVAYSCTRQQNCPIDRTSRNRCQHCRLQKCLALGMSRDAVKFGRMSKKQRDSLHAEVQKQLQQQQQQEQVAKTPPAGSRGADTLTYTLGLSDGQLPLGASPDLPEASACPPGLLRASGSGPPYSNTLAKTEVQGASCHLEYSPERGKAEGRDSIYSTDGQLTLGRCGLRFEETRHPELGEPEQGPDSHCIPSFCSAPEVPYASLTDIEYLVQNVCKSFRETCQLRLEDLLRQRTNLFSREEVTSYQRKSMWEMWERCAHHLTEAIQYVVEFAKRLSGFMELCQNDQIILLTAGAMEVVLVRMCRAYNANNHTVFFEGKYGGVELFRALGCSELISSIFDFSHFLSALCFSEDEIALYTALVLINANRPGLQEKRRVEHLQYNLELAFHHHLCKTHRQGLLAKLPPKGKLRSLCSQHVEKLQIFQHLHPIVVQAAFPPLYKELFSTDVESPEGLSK
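Drosophila Schneider cells stably carrying a metallothionein-driven Gal4 DBD–ROR gamma fusion and a UAS-Photinus luciferase reporter were exposed to compound for 1 hr, then induced with copper sulfate (700 uM final) for 20 hr at ambient temperature before luminescence reading.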
TDP1 cell CPT = growth inhibition of DT40 Tdp1-/-;hTDP1 cells with camptothecin (screen for TDP1 inhibitors) | chicken DT40 Tdp1-/-;hTDP1 cells + 20 nM CPT, ATP luminescence, 48 h | Potency, µM (titrated, usually from 46.2 µM), for the others: at the highest dose activity change, negative = growth inhibition, hits mostly inhibitors | actives 12% (n = 420,000); further: nearly all actives have a fitted effect of over 55% in size
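Cell growth measured by CellTiter-Glo luminescence after a minimum 48 h, 37 C compound exposure with 20 nM CPT in Tdp1-knockout DT40 cells stably expressing hTDP1, seeded 400/well; qHTS titration format.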
* = called active by the depositor; ? = inconclusive; . = no result shown; ! = not confirmed by another sample; [ ] = dose if it differs, or a comment. Rows were chosen to be rich in hits. Some 19% of all compounds tested hit in one or more screens of this group. The call rests on the fitted dose curve; in most records, active means well fitted curve in the direction sought with a large enough effect; inconclusive means small, poorly fitted or top-dose-only effect, or another doubt; inactive means no such curve, though single readings can be large; an effect the other way counts as inactive or inconclusive. On the % scale 0 is the no-effect control and ±100 the full control effect; potency means the concentration at half of the fitted maximal effect.

SMILES	Gal4-VP16 FLuc	TDP1 inh	TDP1 cell noCPT	RORg inh	TDP1 cell CPT
COC(=O)N1CCC2(CCN(Cc3cc(C(F)(F)F)cc(C(F)(F)F)c3)CC2)CC1	4.4%	.	14.6µM*	6.2%	?
NC(=NCCCCCCN=C(N)/N=C(\N)Nc1ccc(Cl)cc1)/N=C(\N)Nc1ccc(Cl)cc1	15.8µM*!	8.5%	13µM*!	?	16.4µM*!
CCOC(=O)c1sc2nc(C)nc(NCCc3ccccn3)c2c1C	2.0%	3.4%	20.6µM*	4.4%	20.6µM*
CCOC(=O)c1ccccc1NS(=O)(=O)c1ccc(OCC)cc1	-15.1%	?	12.6µM*	1.9%	7.94µM*
Cc1ccc(NC(=O)c2ccc(Cl)cc2[N+](=O)[O-])nc1	-1.6%	2.8%	3.26µM*	-22.5%	3.26µM*
CCN(CC)C(=O)CSC(=Nc1ccccc1F)NC#N	?	-2.4%	-27.5%	-24.4%	-21.2%
Cc1ccc(N=Nc2c(N)nn3c(C)cc(C)nc23)cc1	?	1.8%	23.1µM*	?	?
COC(=O)C1CCCCN1C(=O)c1ccc2oc(Cc3ccccc3)nc2c1 (stereo not given)	23.6%	5.0%	?	34.5%	-17.8%
COc1cccc(CNC(=O)C(C)n2ccc3cc(S(=O)(=O)N4CCCC4)ccc32)c1 (stereo not given)	23.7%	4.0%	-28.7%	40.5%	?
CCc1nc2c(OCCn3cccc3)cccn2c1N(C)C(=O)c1ccc(C)cc1	.	.	-25.6%	.	?
Cc1nc2ccc(C(=O)NCC3CCC4(CCN(Cc5cccnc5)CC4)O3)cc2nc1C (stereo not given)	.	.	-25.8%	.	-6.3%[9.04 µM]
CCOc1cccc(CNc2ccc(O)cc2)c1OCc1ccc(Cl)cc1Cl	?	4.4%	20.6µM*	15.8µM*	14.6µM*
CCc1cccc2c(C(=O)CN3C(=O)C(=O)N(C4CCCC4)C3=O)c[nH]c12	.	2.1%	-18.3%	.	?
CC(=O)Nc1cccc(NC(=O)CSc2nc3c(c(=O)n(C)c(=O)n3C)n2C)c1	-9.4%	3.8%	-0.7%	-5.4%	9.2%
Oc1ccc(C2=NN(c3ccccc3)C(c3ccc(F)cc3)C2)cc1 (stereo not given)	-14.5%	.	?	-26.2%	?
Cc1ccc(C2CCN(C(=S)NC(C)(C)C)C2)cc1 (stereo not given)	-5.7%	0.0%	?	?	?
Cc1cccc(CNC(=O)Cn2nc(C)n3c(cc4cc(F)ccc43)c2=O)c1	.	-2.0%	-3.0%	.	-5.0%
COc1ccc(CNC(=O)/C=C/c2ccco2)cc1OC	6.8%	-5.3%	-4.4%	11.4%	1.8%
CC1(C)CC(=O)C2=C(C1)N1C(=C(C#N)C2c2ccc(Cl)cc2)N=C(N)c2ccccc21 (stereo not given)	-21.3%	7.9%	20.6µM*	?	?
COc1cc(Cl)c(C)cc1NC(=O)CNC(=O)Cn1cnc2ccccc2c1=O	-4.3%	-2.0%	-13.0%	27.2%	-13.5%
Cc1cccc(OCCCC(=O)NNC(=O)c2ccccn2)c1	.	2.1%	7.31µM*	.	6.51µM*
COc1ccc(Cl)cc1-c1n[nH]c(=S)n1C	1.8%	8.8%	-15.6%	?	-7.7%
O=C(Cn1ncc2c3ccccc3n(Cc3cccc(Cl)c3)c2c1=O)NCCC1=CCCCC1	.	-5.1%	-20.3%	.	-5.0%
CCOC(=O)C1(Cc2ccccc2)CCN(Cc2cccc3nccnc23)CC1	15.4%	6.0%	18.4µM*	-23.9%	?
Cc1nnc(NCc2ccc(Cl)cc2)c2c1nnn2Cc1ccc(F)cc1	.	7.0%	-7.7%	.	6.0%
SMILES	Gal4-VP16 FLuc	TDP1 inh	TDP1 cell noCPT	RORg inh	TDP1 cell CPT
CCCCC(=O)NC(c1ccco1)c1cc(Cl)c2cccnc2c1O (stereo not given)	0.3%	5.6%	16.4µM*	-0.1%	?
COc1ccccc1C(=O)N/C(N)=N/c1nc2ccccc2o1	?	7.6%	?	8.91µM*	?
CCOc1ccc(NC(=O)CN2CCN(CC(=O)c3ccc(OCC)cc3)CC2)cc1	?	13.6%	?	12.8%	?
CCN(CC)c1ccc(C2NC(=O)c3ccccc3N2)cc1 (stereo not given)	.	.	13µM*	.	7.31µM*
O=C(Nc1ccccc1)Nc1sccc1-c1nc2ccccc2s1	4.1%	.	-6.4%	7.94µM*	17.4%
O=C(c1ccco1)N1CCN(Cc2c(Cl)cccc2Cl)CC1	-0.6%	.	9.2µM*	8.2%	?
CN(Cc1ccc(Cl)cc1)C(=O)CNC(=O)C12CC3CC(CC(C3)C1)C2	.	0.6%	?	.	18.4µM*
Cc1cc(C)c2[nH]c(=O)c(C(c3nnnn3C(C)(C)C)N(Cc3ccco3)CC3CCCO3)cc2c1 (stereo not given)	-6.7%	5.9%	?	-14.2%	?
COc1ccc(N(CC(=O)Nc2cccc(OC)c2)S(=O)(=O)c2c(C)nn(C)c2C)cc1	1.2%	6.2%	-28.3%	20.4%	-24.9%
COc1cccc(/C=N/NC(=O)c2ccc(N3CCCC3=O)cc2)c1	-14.7%	.	23.1µM*	-26.1%	?
COc1cccc(C(=O)OCC(=O)N2CCc3ccccc32)c1OC	.	1.3%	-16.6%	.	7.1%
COc1ccc(N2CCN(C(=O)c3[nH]c4ccc(OC)cc4c3C)CC2)cc1	-0.3%	.	?	11.5%	-28.8%
CCCn1cc(S(=O)(=O)c2ccc(OC)cc2)c(=O)c2cc(F)c(N3CCCC(C)C3)cc21 (stereo not given)	.	-1.2%	18.4µM*	.	?
CC1C(=O)Nc2ccccc2N1C(=O)c1ccc(O)cc1 (stereo not given)	2.8%	.	4.9%	-11.3%	4.5%
CC1=C(C(=O)Nc2ccc(Cl)cc2)C(c2ccccc2)n2ncc(C(=O)Nc3ccccc3)c2N1 (stereo not given)	.	7.3%	14.6µM*	.	20.6µM*
O=C(NCCN1CCCCCC1)C1CCN(S(=O)(=O)N2CCOCC2)CC1	3.4%	2.8%	2.8%	-19.8%	-0.1%
Cc1cc(/C=C\c2ccccc2)nc2ccccc12	-6.5%	-3.7%	-23.2%	11.2µM*	-6.7%
Cc1ccc(S(=O)(=O)N[C@@H](Cc2ccccc2)C(=O)N2CCC[C@@H]2C(=O)O)cc1	-3.7%	.	-6.5%	14.3%	-0.2%
